Reference: PubChem BioAssay AID2559 (National Center for Advancing Translational Sciences (NCATS), 2010)
This is one part of the list. Entries that show only a call come without a potency. Calls of active or inactive are those of the source.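 Rule for the calls: active = compounds giving a full or partial concentration-response curve, as inhibitors or activators; inconclusive = weak, top-dose-only or unclear curve responses; inactive = no response at any tested dose.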

Each compound was assayed against Pyruvate kinase (Leishmania mexicana) (UniProt Q27686) (assay: Confirmation Assay for Inhibitors of Leishmania Mexicana Pyruvate Kinase (LmPK)). Details: purified LmPK, Kinase-Glo ATP luminescence, 1 h; series mostly up to 57.5 µM.
Pyruvate kinase (Leishmania mexicana), sequence (Q27686 whole entry, looked up): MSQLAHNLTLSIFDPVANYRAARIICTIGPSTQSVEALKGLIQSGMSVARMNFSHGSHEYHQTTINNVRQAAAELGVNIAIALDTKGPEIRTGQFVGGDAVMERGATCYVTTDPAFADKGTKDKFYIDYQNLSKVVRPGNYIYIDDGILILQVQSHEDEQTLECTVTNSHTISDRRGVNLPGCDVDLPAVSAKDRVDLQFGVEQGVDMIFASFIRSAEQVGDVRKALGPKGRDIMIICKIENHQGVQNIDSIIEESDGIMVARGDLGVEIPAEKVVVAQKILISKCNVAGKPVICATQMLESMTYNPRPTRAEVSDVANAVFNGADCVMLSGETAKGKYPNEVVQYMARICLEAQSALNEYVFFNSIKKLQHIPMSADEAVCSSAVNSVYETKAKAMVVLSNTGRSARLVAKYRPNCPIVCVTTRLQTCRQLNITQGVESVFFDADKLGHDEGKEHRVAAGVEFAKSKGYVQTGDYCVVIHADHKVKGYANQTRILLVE
Excerpt: NIH Chemical Genomics Center [NCGC] Malcolm Walkinshaw, Hugh Morgan, Linda Gilmore University of Edinburgh, UK MLPCN Grant: 1 R03 MH085697-01 NCGC Assay Overview: Pyruvate kinase (L. Mexicana) (LmPK) enzyme was supplied as a highly purified (>95% pure) sulphate-free preparation from University of Edinburgh, UK and assayed for its ability to generate ATP from ADP using phosphoenolpyruvate (PEP) as a substrate. ATP generation was detected in a coupled reaction by luciferase-mediated luminescence, an ATP-dependent process. […] The enzyme was assayed at an intermediate level of activity to screen for both inhibitors and activators.
NCGC Assay Protocol Summary: Three uL of enzyme mix (kept on ice) in assay buffer (50 mM Imidazole pH7.2, 50 mM KCl, 7 mM MgCl2, 0.01% Tween 20, 0.05% BSA) containing PEP (0.5 mM final concentration) and LmPK (0.1 nM final concentration) was dispensed into white solid bottom 1,536 well microtiter plates. 23 nL of compound were delivered by a pin tool and 1 uL of ADP mix in assay buffer (r.t; 0.1 mM final ADP concentration) was added. Plates were incubated at room temperature for 1 hour. Two uL of detection mix (Kinase-Glo, Promega; at 4 degree Celsius protected from light) was added and luminescence read by a ViewLux (Perkin Elmer) at 1 second exposure/plate. Data were normalized to the uninhibited and AC100 inhibition (no enzyme). To monitor activation, the first column contained a five-fold concentration of LmPK (0.5 nM).
With Cn1cc(CN2CCCCC2c2ccccn2)c(-c2ccc3c(c2)OCCO3)n1 (configuration not stated) the Potency was “inactive”. In the case of COc1ccc(-c2cn3ccc(C)cc3n2)cc1, the Potency is reported as 9.19 µM (active). With CN1CC(c2ccccc2)C2(COc3ccccc3C2=O)C12C(=O)Nc1ccccc12 (configuration not stated) the Potency was “inactive”. COc1ccc(C(=O)C[n+]2ccc(N)c(C)c2C)cc1 was tested, and the Potency was “inactive”. With CC(=O)N(C1=C(Cl)C(=O)c2ccccc2C1=O)c1ccc(C(=O)O)cc1 the Potency was 2.59 µM (active). For COCCN(C(=O)c1ccco1)c1nnc(-c2ccc(OC)cc2)s1, the Potency was “inactive”. With COc1ccc(-c2cc(C(F)(F)F)nc(NCc3cccnc3)n2)cc1 the Potency was “inactive”.
